In PubChem BioAssay:

Target: Fibroblast growth factor 2 (Homo sapiens) (UniProt P09038)
Experiment: basic fibroblast growth factor binding to printed compounds – biochemical, small-molecule microarray, 635/667 nm fluorescence, primary screen (AID 1133)
Details: FGF2, fluorescence 635/667, higher = more signal

Fibroblast growth factor 2 (Homo sapiens), sequence (P09038 whole entry, looked up): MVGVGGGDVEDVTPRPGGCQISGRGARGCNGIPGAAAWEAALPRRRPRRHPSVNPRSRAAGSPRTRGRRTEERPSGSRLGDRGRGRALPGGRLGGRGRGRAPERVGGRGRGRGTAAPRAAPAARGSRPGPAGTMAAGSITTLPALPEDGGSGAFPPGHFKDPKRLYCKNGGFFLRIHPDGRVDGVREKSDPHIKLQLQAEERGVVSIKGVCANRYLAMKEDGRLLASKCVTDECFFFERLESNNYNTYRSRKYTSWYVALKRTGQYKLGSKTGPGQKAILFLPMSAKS

Point of comparison: `CCOC(=O)C[C@H]1[C@H](OC(=O)c2ccc(C(=O)c3ccccc3)cc2)[C@@H](NC(=O)c2ccccc2)c2cc(OCCCO)ccc2N1C(=O)c1ccc2ccccc2n1`, composite z-score -0.268. Against it:
- CCCCCN1CC=CC23O[C@@H]4/C=C\CCC(C)OC(=O)C4[C@H]2C(=O)N(C(C)CO)[C@@H]3C1=O (stereo partly drawn) — lower, -0.556
- Cc1ccc(S[C@]2(C(=O)NC3CC3)CC(=O)N(Cc3ccccc3)[C@@H]2c2ccc(CO)cc2I)cc1 — higher, -0.131
- O=C1NC(=O)C2C1C=CC(C(O)c1cccs1)N2Nc1ccc(Cl)cc1Cl (stereo not drawn) — lower, -0.534
- C=CCC(OC(C)=O)[C@@H]1[C@@H](N(Cc2ccc(-c3ccccc3)cc2)C(=O)c2cccc3ccccc23)c2cc(OCCCO)ccc2N1C(=O)c1ccc(-c2ccccc2)cc1 (stereo partly drawn) — higher, -0.0136
- COc1cc2c(cc1O)C(C1CC1)N(Cc1sc3ccccc3c1Cl)CC2 (stereo not drawn) — higher, 0.124

Tested on: not listed separately
Experiment: JC-1 mitochondrial potential readout, lung cancer cells – cell-based, A549, JC-1 fluorescence, basal, 24 h, 100 nL, profiling panel (AID 1138);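 also: A549 lung adenocarcinoma cells under basal conditions with no added stimulus; test concentration not given here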
Details: higher = more signal

Point of comparison: `C=C(CC1([C@@H](NP(=O)(c2ccccc2)c2ccccc2)[C@H]2C[C@@H]2CCCC)CC1)c1ccccc1`, z-score -0.0757. Against it:
- COCCOC(=O)N1C(=O)[C@@]2(c3ccccc31)[C@H](c1ccc(O)cc1)N1[C@H](c3ccccc3)[C@H](c3ccccc3)OC(=O)[C@H]1[C@@H]2C(=O)Nc1nc2ccccc2s1 — lower, -2.42
- NC(=O)NCC#Cc1ccc2c(c1)[C@]1(C(=O)N2)[C@H](C(=O)Nc2nc3ccccc3s2)[C@H]2C(=O)O[C@H](c3ccccc3)[C@H](c3ccccc3)N2[C@@H]1c1ccccc1OCCO — lower, -2.46
- COCCOC(=O)N1C(=O)[C@@]2(c3ccccc31)[C@H](c1ccccc1OCCO)N1[C@H](c3ccccc3)[C@H](c3ccccc3)OC(=O)[C@H]1[C@@H]2C(=O)N1CCN(c2ncccn2)CC1 — lower, -1.21
- COC(=O)[C@@]1(Cc2ccc(F)cc2)[C@H]2c3cc(C(=O)N4CCCC4)n(CCCNc4ncc(C(F)(F)F)cc4Cl)c3C[C@H]2CN1C(=O)c1ccccc1 — higher, 0.742
- CC(C)C[C@@H]1NC(=O)[C@@H]2C[C@H](C(=O)NCc3ccc(F)cc3)[C@H](c3cccc(OCCO)c3)N2C1=O — higher, 1.87
- C=CCC(OC(C)=O)[C@@H]1[C@@H](N(Cc2cc3ccccc3o2)C(=O)c2cccc3ccccc23)c2cc(OCCCO)ccc2N1C(=O)c1ccc(-c2ccccc2)cc1 (stereo partly drawn) — higher, 0.461
- C#C[C@H](O[Si](C#Cc1ccc(Oc2ccccc2)cc1)(C(C)C)C(C)C)c1ccccc1 — lower, -1.83
- O=C1N[C@@H](Cc2ccccc2)C(=O)N2[C@@H]1C[C@@H](C(=O)O)[C@H]2c1cccc(OCCO)c1 — higher, 0.849
- COCCCNC(=O)[C@@]1(C)c2ccccc2C(=O)N(C(C)C)[C@H]1c1ccc(CO)cc1 — higher, 0.168
- C=CCN1C(=O)[C@@]2(Cc3ccccc31)N=C(c1ccc(OCCCO)cc1)O[C@H]2c1ccccc1 — higher, 1.1
- CN(C)CCCCCCNC(=O)[C@H]1C[C@H]2C(=O)N[C@@H](CCCCN)C(=O)N2[C@H]1c1cccc(OCCO)c1 — higher, 0.332
- COc1cc2c(cc1OC)CN(C(=O)[C@H]1[C@@H]3C(=O)O[C@@H](c4ccccc4)[C@@H](c4ccccc4)N3[C@@H](c3ccc(O)cc3)[C@]13C(=O)Nc1ccccc13)CC2 — lower, -0.517
- C=CC1(C(=O)OC)CC=C(C(=O)OC)CC1 (stereo not drawn) — higher, 0.263
- CCCC=C(CCC)[C@@H](NC(=O)c1cccs1)c1ccc(C(F)(F)F)cc1 — higher, 0.627
- C=CCNC(=O)[C@@H]1[C@H]2C(=O)O[C@H](c3ccccc3)[C@H](c3ccccc3)N2[C@H](c2ccccc2OCCO)[C@@]12C(=O)N(C(=O)OCCOC)c1ccccc12 — higher, 0.432
- COC(=O)C[C@H]1O[C@]2(C(=O)N(C)c3ccccc32)[C@@H](C)[C@@H]1[Si](C)(C)F — higher, 0.435
- C=CCOC(=O)[C@@H]1[C@H]2C(=O)O[C@H](c3ccccc3)[C@H](c3ccccc3)N2[C@H](c2ccc(OCCOC(=O)[C@@H]3C[C@@H]4C(=O)NCC(=O)N4[C@@H]3c3ccc(O)cc3)cc2)[C@@]12C(=O)Nc1ccc(I)cc12 — lower, -1.73
- COc1ccc(CCNC(=O)[C@@]2(C)c3ccccc3C(=O)N(C(C)C)[C@H]2c2ccc(CO)cc2)cc1 — higher, 0.537
- COC(=O)[C@H](Cc1ccccc1)N1CC2=C[C@@H](C3CC3)n3c(=O)n(C)c(=O)n3[C@H]2[C@@H]1[C@@H](O)Cc1ccccc1 — higher, 1.58
- C=C(/C(=C/C[C@H](OC(C)=O)c1ccc(CO)o1)c1cc(C(=O)OC)ccc1OC)C(C)C — lower, -0.483
- [N-]=[N+]=Nc1ccccc1[C@H]1OC(c2ccc(OCCCO)cc2)=N[C@@]1(CCS(=O)(=O)c1ccccc1)C(N)=O — higher, 0.118
